TDP1 block – qHTS Assay for Inhibitors of Tyrosyl-DNA Phosphodiesterase (TDP1); Tyrosyl-DNA phosphodiesterase 1 (Homo sapiens), Q9NUW8; recombinant TDP1, AlphaScreen DNA substrate cleavage; Potency, µM (series often up to 130 µM), for the others: top-dose activity change, negative = inhibition, most hits filed as inhibitors; 0.28% of 350,000 active; AID 485290, 2010; note: potency is the fitted concentration of half-maximal effect; nearly all actives have a fitted effect of over 40% in size
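Steps: enzyme plus compound, 15 min RT; add biotin/phosphotyrosine-FITC oligonucleotide (15 nM final), react 5 min; add donor/acceptor beads (10 ug/ml final), 10 min; read AlphaScreen. Tdp1 at 1 nM final.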
CtBP-E1A inh – qHTS Assay for Inhibitors of the CtBP/E1A Interaction; CtBP / adenovirus E1A interaction (AlphaScreen); AlphaScreen GST-E1A/His-CtBP binding, 1536-well; hits give low values; activity change, % (concentration not given with the values); 0.49% of 340,000 active; AID 651724, 2012; in the data active = activity change below about -65%; inconclusive = mostly about -30% to -63%
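Steps: dispense buffer (Tris pH 8.0, NaCl 300 mM, TCEP 1 mM, BSA, Tween 20); add 5X protein mix (GST-E1A, His-CtBP, 125 nM each); pin 23 nL compound; 2 h at 37 °C, dark; add 5X beads (50 ug/mL); 1 h; read.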
IL-1B inflam inh – qHTS for Inhibitors of Inflammasome Signaling: IL-1-beta AlphaLISA Primary Screen. THP-1 LPS/ATP IL-1B secretion, AlphaLISA, 16 h; hits give low values. activity change, % at 57.5 µM. AID 743279, 2014. 4.7% of 360,000 active; in the data active = activity change below about -50%; inconclusive = mostly about -30% to -49%
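THP-1 cells pretreated 1 hr with compounds (up to 57.5 uM final), then stimulated with LPS (250 ng/mL final) plus ATP (1.25 mM final); secreted IL-1B measured by AlphaLISA after 16 hr, decreased signal indicating inhibition.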
DT40 TDP1 no CPT – qHTS for Inhibitors of human tyrosyl-DNA phosphodiesterase 1 (TDP1): qHTS in cells in absence of CPT; DT40 Tdp1-/- hTDP1 cells, no CPT, ATP luminescence, 48 h; Potency, µM (highest dose often 46.2 µM), without a hit: at the top dose activity change, negative = growth inhibition, actives largely listed as inhibitors; 15% of 420,000 active; AID 686978, 2013; note: potency is the fitted concentration of half-maximal effect; nearly all actives have a fitted effect of over 55% in size
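No-CPT arm: Tdp1-/-;hTDP1 DT40 cells (400/well) plus compounds, incubated ≥48 hr at 37 °C. Readout CellTiter-Glo luminescence.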
TDP1 cell CPT – qHTS for Inhibitors of human tyrosyl-DNA phosphodiesterase 1 (TDP1): qHTS in cells in presence of CPT; chicken DT40 Tdp1-/-;hTDP1 cells + 20 nM CPT, ATP luminescence, 48 h; Potency, µM (highest dose often 46.2 µM), without a hit: at the top dose activity change, negative = growth inhibition, usual class: inhibitors; 12% of 420,000 active; AID 686979, 2013; note: potency is the fitted concentration of half-maximal effect; nearly all actives have a fitted effect of over 55% in size
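Cell growth measured by CellTiter-Glo luminescence after a minimum 48 h, 37 C compound exposure with 20 nM CPT in Tdp1-knockout DT40 cells stably expressing hTDP1, seeded 400/well; qHTS titration format.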
Six1-Eya2 blk – qHTS Assay for Inhibitors of the Six1/Eya2 Interaction; 0.56% of 360,000 active; AlphaScreen GST-Six1/His-Eya2 binding, biochemical; hits give low values; activity change, % (no concentration beside the values); in the data active = activity change below about -65%; inconclusive = mostly about -30% to -63%
Target sequence (O00167 whole entry, looked up): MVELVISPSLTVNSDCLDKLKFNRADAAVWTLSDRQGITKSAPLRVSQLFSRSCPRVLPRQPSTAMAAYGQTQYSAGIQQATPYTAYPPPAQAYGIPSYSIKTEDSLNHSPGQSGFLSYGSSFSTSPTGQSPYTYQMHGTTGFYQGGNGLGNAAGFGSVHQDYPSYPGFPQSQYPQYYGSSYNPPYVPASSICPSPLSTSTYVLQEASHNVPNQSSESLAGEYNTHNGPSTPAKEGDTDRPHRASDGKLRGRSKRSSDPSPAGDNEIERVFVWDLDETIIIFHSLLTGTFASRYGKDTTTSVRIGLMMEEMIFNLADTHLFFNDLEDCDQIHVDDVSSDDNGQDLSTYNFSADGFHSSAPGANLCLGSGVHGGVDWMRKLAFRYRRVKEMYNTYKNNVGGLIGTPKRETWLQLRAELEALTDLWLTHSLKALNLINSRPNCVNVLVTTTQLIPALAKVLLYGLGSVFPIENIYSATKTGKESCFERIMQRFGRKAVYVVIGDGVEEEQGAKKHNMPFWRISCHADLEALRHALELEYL
Target sequence (Q15475 whole entry, looked up): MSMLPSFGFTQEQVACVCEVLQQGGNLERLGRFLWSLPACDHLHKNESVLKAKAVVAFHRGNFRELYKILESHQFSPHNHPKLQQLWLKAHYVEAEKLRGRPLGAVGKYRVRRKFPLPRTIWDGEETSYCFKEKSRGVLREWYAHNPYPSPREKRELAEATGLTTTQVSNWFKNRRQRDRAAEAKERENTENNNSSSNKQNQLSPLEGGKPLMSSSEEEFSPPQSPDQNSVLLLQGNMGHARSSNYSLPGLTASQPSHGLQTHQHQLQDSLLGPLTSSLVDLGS
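AlphaScreen luminescence read after one hour at 37 °C in darkness. Pin-transferred compounds met GST-Six1 and His-Eya2 protein (5X stock 250 nM/500 nM) plus glutathione donor and Ni-chelate acceptor beads (5X, 50 ug/mL).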
An asterisk follows results filed as active; i = inactive; ? = inconclusive; / = no result given; [ ] = another dose, or the depositor's remark. Hits are enriched below; roughly 18% of the tested compounds scored in any of these assays. Unless noted, calls come from the whole dose curve; as a rule, active = well fitted curve in the direction sought with a large enough effect; inconclusive = small, poorly fitted or top-dose-only effect, or another doubt; inactive = no such curve, though single readings can be large; an effect the other way counts as inactive or inconclusive. % is set by controls: 0 for no effect and ±100 for the full control effect.

SMILES	TDP1 block	CtBP-E1A inh	IL-1B inflam inh	DT40 TDP1 no CPT	TDP1 cell CPT	Six1-Eya2 blk
O=C(O)c1ccc(-c2nc(-c3ccccc3)c(-c3cccs3)[nH]2)cc1	1.9%	-12.6	32.2	11.1%	15.2%	-10.8
COc1cccc(C2c3c(ncn(-c4ccc(-c5ccccc5)cc4)c3=N)Oc3ccc4ccccc4c32)c1 (centres undefined)	3.2%	/	/	/	/	/
CCN(CC(=O)Nc1cccc(Br)c1)Cc1nc2ccccc2c(=O)[nH]1	7.8%	-4.4	9.1	4.61µM*	5.17µM*	6.4
Cc1cccc(Cn2c(=O)n(Cc3ccccc3)c(=O)c3sc4ccccc4c32)c1	-1.8%	/	/	23.1µM*	?	/
COc1ccc(C(CCN2CCCC2)c2c(O)cc(OC)cc2OC)cc1 (centres undefined)	14.4%	19.4	-17.4	?	18.4µM*	16.2
NC(=O)c1sc2nc(-c3ccccc3)ccc2c1N	/	/	-10.6	4.6%	17.8%	-10.1
COc1ccccc1OCCNC(=O)c1cccc(S(=O)(=O)N2CCN(Cc3ccccc3)CC2)c1	2.7%	-3.6	-22.9	?	18.4µM*	-9.6
O=S(=O)(Nc1ccccc1)c1ccc(Oc2ncc(C(F)(F)F)cc2Cl)cc1	2.8%	10.6	34.3	?	14.6µM*	0.4
COC(=O)c1ccc2nc(C3CCCCC3)c(Cc3ccc(OC)cc3C)n2c1	/	0.1	-29.0	?	?	0.4
COC(=O)C1=CN(c2ccc(C(C)(C)C)cc2)C(N)=C(C#N)C1c1ccccc1F (centres undefined)	/	-18.9	20.0	20.6µM*	?	12.1
COc1ccc(CNC(=O)C2Cc3c(-c4ccccc4Oc4ccccc4)ccnc3O2)cc1OC (centres undefined)	/	-8.1	-28.7	20.6µM*	18.4µM*	-14.2
Cc1cc(-c2ccc(S(=O)(=O)Nc3cccc(C(F)(F)F)c3)s2)on1	5.3%	/	/	?	20.6µM*	/
O=C(c1ccc(F)c(S(=O)(=O)N2CCOCC2)c1)N1CCc2ccccc21	1.6%	-2.1	i	?	?	-3.4
CCOc1ccc2nc(SCC(=O)N3CCN(C(=O)c4ccco4)CC3)sc2c1	4.5%	-12.3	-13.2	11.6µM*	?	3.5
CC(/C=C1\SC(=S)N(NC(=O)c2cccc(O)c2)C1=O)=C\c1ccccc1	10.8%	-20.9	-100.8*	-18.9%	6.7%	?
Cc1ccc2nc(-c3c[nH]c4ccccc34)c(Nc3ccccc3)n2c1	4.5%	/	/	?	16.4µM*	/
Cc1c(Cl)cccc1NC(=S)N/N=C/c1ccccc1Cl	/	6.5	4.2	?	?	2.7
Cc1ccc(C(=O)Cn2cncn2)cc1	2.8%	2.8	20.9	1.1%	10.9%	2.6
O=C(C1CC1)N1CCc2cc(S(=O)(=O)NCCC3=CCCCC3)ccc21	-1.0%	5.4	-1.0	-27.1%	?	-1.2
O=C(NCCCN1CCN(c2ccccc2F)CC1)C1COc2ccccc2C1 (centres undefined)	3.0%	/	/	?	25.9µM*	/
Cc1ccc(S(=O)(=O)NCC(=O)OC(C)C(=O)Nc2ncc(Cl)cc2Cl)cc1 (centres undefined)	3.0%	8.0	14.2	-6.7%	3.0%	3.0
N#C/C(=C/c1ccc(N2CCCCCC2)o1)c1cccc(F)c1	-4.7%	-9.1	-27.2	20.6µM*	?	-14.9
Cc1ccc(-c2cc(C(F)(F)F)nc(SCC(=O)c3cccc([N+](=O)[O-])c3)n2)cc1	5.0%	6.2	-53.3*	?	?	-15.9
CC(C)(C)C1CCc2oc3ccc(NS(=O)(=O)c4cc(Cl)ccc4Cl)cc3c2C1 (centres undefined)	-1.3%[12.3 µM]	/	/	?	25.9µM*	/
COc1ccccc1-c1nc(C#N)c(N2CCC(Cc3ccccc3)CC2)o1	8.3%	-23.0	-4.0	18.4µM*	?	?
SMILES	TDP1 block	CtBP-E1A inh	IL-1B inflam inh	DT40 TDP1 no CPT	TDP1 cell CPT	Six1-Eya2 blk
COc1ccc(CCNC(=O)Cn2cccc2C(=O)c2ccccc2)cc1OC	-1.1%	0.0	-10.9	-19.8%	20.0%	2.6
O=C(CNC(=O)C(c1ccccc1)c1ccccc1)N/N=C/c1cccnc1	-2.6%	2.8	/	-18.2%	10.7%	0.4
COc1ccc(CNC(=O)CSc2ncc3c(n2)-c2ccc(Cl)cc2N(Cc2ccc(F)cc2)S3(=O)=O)cc1OC	2.6%	/	/	11.6µM*	11.6µM*	/
COc1ccc(-c2noc(-c3ccc(N4CCOCC4)c([N+](=O)[O-])c3)n2)cc1	0.0%	/	/	-0.7%	-15.1%	/
O=C(Nc1cccs1)Nc1ccc(F)cc1F	11.4%	5.7	-11.4	14.6µM*	23.1µM*	-7.5
COc1cc(NS(=O)(=O)c2ccc(NC(=O)CCC(=O)O)cc2)nc(OC)n1	/	-9.1	-10.4	-20.8%	-5.8%	-6.8
CN(C)S(=O)(=O)c1cccc(NC(=O)COC(=O)c2cccnc2Cl)c1	1.2%	1.0	-3.2	-11.2%	-16.3%	-4.4
CC(C)(C)OC(=O)C[C@@H]1C/C=C\C[C@H](CC(=O)N(CCO)Cc2ccccc2)C(=O)NC[C@@H](c2ccccc2)OC1=O	2.0%	-12.0	-22.8	23.1µM*	?	-9.3
Cc1ccc(CNC(=O)CNS(=O)(=O)c2cccc3nsnc23)cc1	1.0%	0.0	9.1	-8.6%	-12.9%	-1.0
O=S(=O)(Nc1cccc(-c2ccc(N3CCCCCC3)nn2)c1)c1ccc(C(F)(F)F)cc1	3.2%	1.1	22.6	9.9%	-10.9%	-5.2
CC1(C(=O)Nc2cccc(C(F)(F)F)c2)Cc2c(-c3cccc(C(N)=O)c3)ccnc2O1 (centres undefined)	/	-1.5	24.2	6.51µM*	-99.6%	-1.9
CCC1Nc2ncnc(N3CCN(c4ccccc4)CC3)c2N(Cc2ccc(C)cc2)C1=O (centres undefined)	1.8%	-14.3	9.6	?	?	-17.5
COCCCNc1nc(N)c([N+](=O)[O-])c(NC2CCCCC2)n1	/	-20.0	89.0	?	?	-6.2
COc1ccccc1CNC(=O)c1cc(-c2ccncc2)nc2c(Cl)cccc12	1.2%	-1.0	-14.6	?	?	-2.4
CC(NC(=O)c1ccc([N+](=O)[O-])o1)C12CC3CC(CC(C3)C1)C2 (centres undefined)	8.9%	0.0	-136.0*	?	?	-0.8

Compound activity as filed in PubChem.
